The nature of assay [1]: NS1 protein of Zika virus - qHTS assay to identify small molecule inhibitors in human HEK 293 cells (AID 1347053). Further: nearly all actives have a fitted effect of over 55% in size. Further: potency means the concentration at half of the fitted maximal effect. As to conditions: HEK293 ZIKV MR766 infection, NS1 TR-FRET, 24 h; series mostly up to 46.1 µM. A digest of the protocol: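 HEK 293 cells pretreated with compound for 1 h, then infected with ZIKV MR766 (MOI 0.5) for 24 h at 37 C. NS1 detected by TR-FRET with two anti-NS1 antibodies; normalized to uninfected (0%) and infected (100%) wells.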
(In general: Quantitative high-throughput screening tests each substance at several concentrations.)

Assay [2] in a line: qHTS for Inhibitors of the Functional Ribonucleoprotein Complex (vRNP) of Lassa (LASV) Arenavirus: LASV Primary Screen - GLuc reporter signal (AID 1347082; calls by dose curve; tested in HEK293 reporter line; further: nearly all actives have a fitted effect of over 60% in size; further: potency means the concentration at half of the fitted maximal effect). As to conditions: LASV minigenome vRNP, Gaussia luciferase reporter; series mostly up to 57.5 µM.
Assay [3] in a line: qHTS for Inhibitors of the Functional Ribonucleoprotein Complex (vRNP) of Lassa (LASV) Arenavirus: Viability assay - alamar blue signal for LASV Primary Screen (AID 1347083; calls by dose curve; tested in HEK293 reporter line; further: nearly all actives have a fitted effect of over 80% in size; further: potency means the concentration at half of the fitted maximal effect). Particulars: cell viability, alamar blue fluorescence (LASV minigenome counter-screen); series mostly up to 57.5 µM.
Assay [4] can be described thus: Natriuretic polypeptide receptor (hNpr1) antagonism - Pilot counterscreen GloSensor control cell line (AID 1347045; calls by dose curve; further: potency means the concentration at half of the fitted maximal effect). Particulars: HEK293 cGMP GloSensor cells, SNP-stimulated luminescence, 20 min; series mostly up to 38.3 µM. Put shortly: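 Luminescence was read before and 20 min after adding 50 uM SNP, which stimulates soluble guanylyl cyclase. The HEK293 cells expressing the GloSensor cGMP sensor had been preloaded with 2% reagent for 2 h and treated with compound.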
(In general: A counterscreen serves to expose hits that act by an unwanted route or on another target.)

For assay [5], the target named is Atrial natriuretic peptide receptor 1 (Homo sapiens) (UniProt P16066). In words: Natriuretic polypeptide receptor (hNpr1) antagonism - Pilot screen (AID 1347049; calls by dose curve;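 further: agonist-evoked cGMP luminescence read 20 min after hNppA addition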; further: potency means the concentration at half of the fitted maximal effect). As to conditions: hNpr1 cells, antagonist mode cGMP read-out; series mostly up to 57.5 µM. A digest of the protocol:
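Readout is cGMP-driven firefly luciferase luminescence in HEK293 cells carrying hNpr1 and a PDE5-domain GloSensor, read before and 20 min after 0.1 nM hNppA stimulation. Cells had 2% substrate reagent for 2 h and test compound for 30 min.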

The target in assay [6] is Atrial natriuretic peptide receptor 2 (Homo sapiens) (UniProt P20594). Put plainly: Natriuretic polypeptide receptor (hNpr2) antagonism - Pilot subtype selectivity assay (AID 1347050; calls by dose curve; further: potency means the concentration at half of the fitted maximal effect). Particulars: NPR2-expressing cells, cGMP antagonist-mode read-out; series mostly up to 38.3 µM. A digest of the protocol: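 Pilot selectivity screen against hNpr2: HEK293 cGMP-sensor cells are treated with LOPAC1280 compounds, then with hNppC peptide at 1 nM final. The cGMP-driven luminescence change over 20 min at room temperature is the read-out.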

Assay [7] deals with Tyrosine-protein phosphatase non-receptor type substrate 1 (Homo sapiens) + Leukocyte surface antigen CD47 (Homo sapiens) (UniProt P78324+Q08722). Put plainly: CD47-SIRPalpha protein protein interaction - Alpha assay qHTS validation (AID 1347059).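 Further: bead proximity luminescence from CD47 binding SIRPalpha after compound preincubation with SIRPalpha.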 As to conditions: AlphaScreen CD47-His/biotin-SIRPalpha binding, LOPAC; series mostly up to 38.3 µM. A digest of the protocol:
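Binding is measured by AlphaScreen proximity: Ni-NTA acceptor beads capture His-CD47, streptavidin donor beads capture biotin-SIRPalpha. Each of three additions (SIRPalpha with compound, CD47, beads) incubates 30 min at room temperature protected from light.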

Assay [8] deals with Parathyroid hormone/parathyroid hormone-related peptide receptor (Homo sapiens) (UniProt Q03431). In words: qHTS for PTHR1 Agonists: Optimization Screen against the NCGC LOPAC library (AID 1347079).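 Further: GloSensor cAMP luminescence in HEK-293 GP2 cells expressing human PTHR1 with IBMX.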 Particulars: HEK293 GP2 PTHR1 GloSensor cAMP luminescence, 1 h; series mostly up to 57.1 µM. Put shortly:
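Agonist readout: GloSensor cAMP luminescence, read after 15 min at room temperature. HEK-293-derived GP2 line carries PTHR1; compounds tested as a titration for 1 hr at 37C in presence of IBMX. M-PTH (1-15) served as control.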

The structures appear in SMILES notation. Records with an inconclusive call do not appear. Calls of active or inactive are those of the source. Unless noted, the call rests on the fitted dose curve; in most records, active means well fitted curve in the direction sought with a large enough effect; inconclusive means small, poorly fitted or top-dose-only effect, or another doubt; inactive means no such curve, though single readings can be large; an effect the other way counts as inactive or inconclusive.

Sequence of Atrial natriuretic peptide receptor 2 (Homo sapiens) (P20594 whole entry, looked up): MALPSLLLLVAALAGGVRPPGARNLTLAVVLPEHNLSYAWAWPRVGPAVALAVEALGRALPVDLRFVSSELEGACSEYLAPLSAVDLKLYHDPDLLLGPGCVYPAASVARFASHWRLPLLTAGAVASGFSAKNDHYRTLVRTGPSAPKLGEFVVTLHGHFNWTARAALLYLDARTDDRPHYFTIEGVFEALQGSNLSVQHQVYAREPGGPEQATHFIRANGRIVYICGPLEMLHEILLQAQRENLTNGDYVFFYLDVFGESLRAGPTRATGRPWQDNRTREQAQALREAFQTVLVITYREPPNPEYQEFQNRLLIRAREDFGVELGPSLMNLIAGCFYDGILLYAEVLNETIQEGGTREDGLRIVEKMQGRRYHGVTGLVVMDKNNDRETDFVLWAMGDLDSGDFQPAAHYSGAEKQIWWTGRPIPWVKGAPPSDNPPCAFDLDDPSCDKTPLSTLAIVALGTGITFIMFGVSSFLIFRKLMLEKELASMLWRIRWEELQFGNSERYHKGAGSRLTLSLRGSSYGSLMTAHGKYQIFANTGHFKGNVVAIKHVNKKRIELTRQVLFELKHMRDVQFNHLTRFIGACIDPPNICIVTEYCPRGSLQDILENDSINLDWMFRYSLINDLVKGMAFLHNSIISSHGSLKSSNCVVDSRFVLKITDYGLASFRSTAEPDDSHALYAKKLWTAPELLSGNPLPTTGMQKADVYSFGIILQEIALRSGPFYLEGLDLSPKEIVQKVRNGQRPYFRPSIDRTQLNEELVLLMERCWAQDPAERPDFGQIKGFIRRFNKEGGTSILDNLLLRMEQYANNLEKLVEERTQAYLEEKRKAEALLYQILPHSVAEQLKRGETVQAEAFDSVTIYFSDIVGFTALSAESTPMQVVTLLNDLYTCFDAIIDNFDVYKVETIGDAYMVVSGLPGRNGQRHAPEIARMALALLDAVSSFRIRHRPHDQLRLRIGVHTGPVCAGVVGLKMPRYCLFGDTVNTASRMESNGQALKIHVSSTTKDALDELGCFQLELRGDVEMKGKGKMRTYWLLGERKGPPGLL
Sequence of Atrial natriuretic peptide receptor 1 (Homo sapiens) (P16066 whole entry, looked up): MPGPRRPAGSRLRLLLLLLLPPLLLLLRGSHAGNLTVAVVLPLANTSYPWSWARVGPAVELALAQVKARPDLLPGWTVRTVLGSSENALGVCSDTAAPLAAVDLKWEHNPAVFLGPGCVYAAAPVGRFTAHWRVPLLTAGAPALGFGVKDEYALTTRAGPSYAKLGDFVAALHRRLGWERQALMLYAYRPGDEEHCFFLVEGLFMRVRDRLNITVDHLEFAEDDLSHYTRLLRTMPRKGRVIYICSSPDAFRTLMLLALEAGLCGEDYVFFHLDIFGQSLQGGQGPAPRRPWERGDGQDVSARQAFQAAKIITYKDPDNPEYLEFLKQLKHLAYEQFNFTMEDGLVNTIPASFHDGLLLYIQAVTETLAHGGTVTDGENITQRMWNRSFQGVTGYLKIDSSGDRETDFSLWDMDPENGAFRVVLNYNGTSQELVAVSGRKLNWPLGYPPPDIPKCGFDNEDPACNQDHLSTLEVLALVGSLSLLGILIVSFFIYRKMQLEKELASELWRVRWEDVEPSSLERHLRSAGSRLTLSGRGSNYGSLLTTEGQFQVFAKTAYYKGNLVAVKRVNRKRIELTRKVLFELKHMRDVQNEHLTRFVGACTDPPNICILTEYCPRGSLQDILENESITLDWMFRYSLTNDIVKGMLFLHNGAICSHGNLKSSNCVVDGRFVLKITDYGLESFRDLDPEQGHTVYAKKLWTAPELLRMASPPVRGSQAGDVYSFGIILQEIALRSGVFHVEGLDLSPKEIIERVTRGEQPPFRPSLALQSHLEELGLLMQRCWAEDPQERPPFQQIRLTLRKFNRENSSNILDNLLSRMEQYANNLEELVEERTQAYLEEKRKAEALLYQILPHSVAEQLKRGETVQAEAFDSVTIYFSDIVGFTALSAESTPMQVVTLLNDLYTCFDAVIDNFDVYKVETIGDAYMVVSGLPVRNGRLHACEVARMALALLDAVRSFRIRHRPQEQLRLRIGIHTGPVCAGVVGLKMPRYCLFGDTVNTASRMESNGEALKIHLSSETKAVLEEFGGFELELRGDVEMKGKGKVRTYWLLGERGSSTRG
Sequence of Tyrosine-protein phosphatase non-receptor type substrate 1 (Homo sapiens) + Leukocyte surface antigen CD47 (Homo sapiens) (P78324 whole entry, looked up): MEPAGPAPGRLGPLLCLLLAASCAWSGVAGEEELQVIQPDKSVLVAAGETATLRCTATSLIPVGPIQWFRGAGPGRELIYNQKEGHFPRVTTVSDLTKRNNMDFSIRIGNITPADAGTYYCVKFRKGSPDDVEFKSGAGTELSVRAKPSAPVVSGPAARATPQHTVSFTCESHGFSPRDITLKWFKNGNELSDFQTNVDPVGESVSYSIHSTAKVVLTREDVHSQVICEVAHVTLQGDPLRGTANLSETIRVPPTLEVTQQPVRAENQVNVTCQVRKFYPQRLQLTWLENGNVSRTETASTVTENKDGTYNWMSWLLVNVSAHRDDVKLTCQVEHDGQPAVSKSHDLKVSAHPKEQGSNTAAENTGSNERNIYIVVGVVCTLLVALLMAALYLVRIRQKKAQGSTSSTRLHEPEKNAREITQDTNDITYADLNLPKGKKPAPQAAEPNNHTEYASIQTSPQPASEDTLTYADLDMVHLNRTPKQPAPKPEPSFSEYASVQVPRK
Sequence of Tyrosine-protein phosphatase non-receptor type substrate 1 (Homo sapiens) + Leukocyte surface antigen CD47 (Homo sapiens) (Q08722 whole entry, looked up): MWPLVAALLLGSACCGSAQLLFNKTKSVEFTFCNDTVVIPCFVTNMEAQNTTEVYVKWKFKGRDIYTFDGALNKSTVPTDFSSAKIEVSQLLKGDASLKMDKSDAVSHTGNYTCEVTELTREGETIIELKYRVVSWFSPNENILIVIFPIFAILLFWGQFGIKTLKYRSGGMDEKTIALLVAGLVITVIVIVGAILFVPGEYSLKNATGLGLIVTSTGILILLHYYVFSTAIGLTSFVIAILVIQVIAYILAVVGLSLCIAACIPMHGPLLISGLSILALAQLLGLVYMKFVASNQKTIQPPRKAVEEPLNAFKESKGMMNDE
Sequence of Parathyroid hormone/parathyroid hormone-related peptide receptor (Homo sapiens) (Q03431 whole entry, looked up): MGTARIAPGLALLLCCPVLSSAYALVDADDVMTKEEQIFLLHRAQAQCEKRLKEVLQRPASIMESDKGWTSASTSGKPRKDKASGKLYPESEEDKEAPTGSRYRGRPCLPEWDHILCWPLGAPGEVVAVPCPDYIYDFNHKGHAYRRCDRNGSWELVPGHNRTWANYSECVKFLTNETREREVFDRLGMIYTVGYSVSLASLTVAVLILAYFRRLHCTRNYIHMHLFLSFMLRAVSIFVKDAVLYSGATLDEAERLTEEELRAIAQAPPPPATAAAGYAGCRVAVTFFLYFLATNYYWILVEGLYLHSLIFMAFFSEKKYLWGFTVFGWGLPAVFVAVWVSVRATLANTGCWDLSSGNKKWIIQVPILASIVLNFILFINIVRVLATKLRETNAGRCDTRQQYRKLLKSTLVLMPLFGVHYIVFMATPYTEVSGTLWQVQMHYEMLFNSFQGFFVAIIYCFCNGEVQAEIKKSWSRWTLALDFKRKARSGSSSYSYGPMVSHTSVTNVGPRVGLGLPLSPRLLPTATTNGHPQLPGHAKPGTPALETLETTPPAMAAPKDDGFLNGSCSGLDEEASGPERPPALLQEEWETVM

With `O=[N+]([O-])c1cc([N+](=O)[O-])c2ccccc2c1`, the Potency result in assay [1], in assay [2] and in assay [3] was “inactive” in each case.

Turning to `CC(=O)[C@H]1CCC2C3CC[C@H]4C[C@H](O)CC[C@]4(C)C3CC[C@@]21C` (stereo partly specified), the Potency entry in assay [4], in assay [5], in assay [6], in assay [1], in assay [7] and in assay [2] was “inactive” each time. In addition, the Potency entry in assay [3] is “inactive”.

Take `NC(CP(=O)(O)O)C(=O)O` (stereo unspecified): the Potency result in assay [4], in assay [5], in assay [6], in assay [1], in assay [7] and in assay [2] was “inactive” in each case. Also, in assay [3], the Potency entry is “inactive”.

Take `C[C@@H]1CC[C@@]2(OC1)O[C@H]1C[C@H]3[C@@H]4CC=C5C[C@@H](O[C@@H]6O[C@H](CO)[C@@H](O[C@@H]7O[C@@H](C)[C@H](O)[C@@H](O)[C@@H]7O)[C@H](O)[C@@H]6O[C@@H]6O[C@@H](C)[C@H](O)[C@@H](O)[C@@H]6O)CC[C@]5(C)[C@@H]4CC[C@]3(C)[C@@H]1[C@H]2C`: the Potency in assay [1] is 3.72 µM (active). The Potency entry in assay [2] is “inactive”.

On to `Nc1ccc(N=Nc2ccccc2)cc1`, for which, in assay [1], the Potency entry was “inactive”.

Turning to `CN[C@@H]1C[C@@H](c2ccc(Cl)c(Cl)c2)c2ccccc21`, the Potency is 26.1 µM (active) in assay [4], 0.757 µM (active) in assay [5] and 18.5 µM (active) in assay [6]. Moreover, the Potency entry in assay [7] is “inactive”.

On to `c1ccc(CCCN2CCN(CCOC(c3ccccc3)c3ccccc3)CC2)cc1`, for which the Potency in assay [4] is 26.1 µM (active). In addition, the Potency entry in assay [5], in assay [6], in assay [1], in assay [7], in assay [2] and in assay [3] was “inactive” each time.

Turning to `Cc1c(C(=O)c2cccc3ccccc23)c2cccc3c2n1[C@H](CN1CCOCC1)CO3`, the Potency result in assay [5] and in assay [6] was “inactive” throughout.

Take `CNCCc1c[nH]c2ccc(O)cc12`: the Potency result in assay [4], in assay [5], in assay [6], in assay [1], in assay [7] and in assay [2] was “inactive” in each case. For the same molecule, the Potency result in assay [3] is “inactive”.

Regarding `O=C1C=CC[C@@H]2[C@H]3CCCN4CCC[C@@H](CN12)[C@@H]34`, the Potency result in assay [1], in assay [2] and in assay [3] was “inactive” throughout.

As to `CC[N+]1(CCOC(=O)C(O)(c2ccccc2)c2ccccc2)CCCCC1`, the Potency entry in assay [1], in assay [2] and in assay [3] was “inactive” in each case.

On to `COc1ccc(C(c2ccc(OC)cc2)C(Cl)(Cl)Cl)cc1`, for which the Potency entry in assay [1] is “inactive”.

As for `c1ccc(C2(c3ccccc3)CC2C2=NCCN2)cc1` (stereo unspecified), the Potency result in assay [5], in assay [1], in assay [2] and in assay [3] was “inactive” each time. Moreover, in assay [8], the molecule was called inactive.

With `O=C1CCC[C@@H]2[C@H]3CCCN4CCC[C@@H](CN12)[C@@H]34`, the Potency entry in assay [1], in assay [2] and in assay [3] was “inactive” each time.

Take `O=C1C(I)=CC(=C(c2cc(I)c(O)c(I)c2)c2ccccc2C(=O)O)C=C1I`: the Potency entry in assay [1], in assay [2] and in assay [3] was “inactive” throughout.

As for `C[C@]12CC[C@H](O)CC1=CC[C@H]1[C@H]3CCC(=O)[C@@]3(C)CC[C@@H]12`, the Potency entry in assay [1], in assay [2] and in assay [3] was “inactive” in each case.

Consider `CN[C@@H]1Cc2cccc3[nH]c(=O)n(c23)C1`, for which the Potency entry in assay [1], in assay [2] and in assay [3] was “inactive” throughout.

Take `O=C(O)c1cc(Oc2ccc(C(F)(F)F)cc2Cl)ccc1[N+](=O)[O-]`: the Potency entry in assay [1], in assay [2] and in assay [3] was “inactive” each time.

For the molecule `C[C@](O)(COc1ccc(C#N)cc1)C(=O)Nc1ccc(C#N)c(C(F)(F)F)c1`, the Potency result in assay [1] and in assay [2] was “inactive” in each case. Besides, in assay [3], the Potency was 38.5 µM (active).

For `O=C(NCC1CCOCC1)c1cnc(Nc2ccc(Cl)cc2Cl)nc1C(F)(F)F`, the Potency result in assay [1], in assay [2] and in assay [3] was “inactive” in each case.

In the case of `O=S(=O)(O)C(F)(F)C(F)(F)C(F)(F)C(F)(F)C(F)(F)C(F)(F)C(F)(F)C(F)(F)F`, the Potency result in assay [1], in assay [2] and in assay [3] was “inactive” each time.

Take `COC1=C[C@@H]2[C@@H]3Cc4ccc(OC)c(O)c4[C@]2(CCN3C)CC1=O`: the Potency result in assay [1] was “inactive”. The Potency in assay [2] and in assay [3] was 19.3 µM (active) each time.

On to `CCOC(=O)c1cncn1[C@H](C)c1ccccc1`, for which the Potency result in assay [1], in assay [2] and in assay [3] was “inactive” each time.

With `CC(C)N(CCNC(=O)CN1CCCC1=O)C(C)C`, the Potency result in assay [1], in assay [2] and in assay [3] was “inactive” in each case.

Take `CCOP(=O)(OCC)C(C)NC(=O)N(CCCl)N=O` (stereo unspecified): the Potency result in assay [1], in assay [2] and in assay [3] was “inactive” throughout.

In the case of `C[C@]12CC[C@H]3[C@@H](CCC4=CC(=O)CC[C@@]43C)[C@H]1CC[C@H]2O`, the Potency entry in assay [1], in assay [2] and in assay [3] was “inactive” throughout.

For the origin of these results see PubChem BioAssay (NCATS).
